# Test results reported in PubChem BioAssay.
# Unmarked numbers belong to inactive results. Calls of active or inactive are those of the source. Unless noted, no rule for the calls is given here.
# Target: Dihydroorotate dehydrogenase (quinone), mitochondrial (Plasmodium falciparum (isolate 3D7)) (UniProt Q08210)
# Experiment: PfDHODH enzyme inhibitors, primary screen, biochemical, C-terminal His tag, absorbance 600 nm (AID 1175);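 also: recombinant parasite enzyme with a five histidine tag at its C terminus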
# Settings: DCIP absorbance 600 nm, higher = more signal, called active from +8 up or from −8 down
# Also: test concentration not given here.
# Chain of Dihydroorotate dehydrogenase (quinone), mitochondrial (Plasmodium falciparum (isolate 3D7)) (Q08210 whole entry, looked up): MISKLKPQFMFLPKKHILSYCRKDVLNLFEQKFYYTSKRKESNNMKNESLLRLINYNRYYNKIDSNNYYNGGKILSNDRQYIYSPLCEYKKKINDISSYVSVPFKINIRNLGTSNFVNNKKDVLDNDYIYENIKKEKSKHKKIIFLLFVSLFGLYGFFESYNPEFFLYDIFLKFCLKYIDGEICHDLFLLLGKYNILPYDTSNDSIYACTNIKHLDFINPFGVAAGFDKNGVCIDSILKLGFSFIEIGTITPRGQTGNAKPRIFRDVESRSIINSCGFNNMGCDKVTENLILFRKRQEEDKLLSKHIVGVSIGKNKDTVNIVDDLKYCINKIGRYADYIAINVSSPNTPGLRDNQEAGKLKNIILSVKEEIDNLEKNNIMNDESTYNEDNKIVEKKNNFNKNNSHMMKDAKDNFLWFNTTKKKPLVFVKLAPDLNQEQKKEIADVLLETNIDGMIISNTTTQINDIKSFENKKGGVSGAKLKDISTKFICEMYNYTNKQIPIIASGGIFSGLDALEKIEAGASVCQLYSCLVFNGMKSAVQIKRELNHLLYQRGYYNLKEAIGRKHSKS
row,Structure (SMILES),composite z-score
1,C=CCOC(=O)[C@H]1[C@@H]2C(=O)O[C@@H](c3ccccc3)[C@@H](c3ccccc3)N2[C@@H](c2ccc(OCCOC(=O)[C@H]3C[C@H]4C(=O)N5CCC[C@H]5C(=O)N4[C@H]3c3cccc(OCCO)c3)cc2)[C@]12C(=O)Nc1ccc(I)cc12,-15.3 (active)
2,C=C(/C(=C/C[C@@H](OC(=O)c1ccncc1)c1ccc(OCCO)cc1)c1cnc2ccccc2c1)C(C)C,-10.5 (active)
3,O=C1C[C@]2(c3ccc([N+](=O)[O-])cc3)C(=O)N(CCN3CCOCC3)c3cc(CO)ccc3[C@H]2N1CC12CC3CC(CC(C3)C1)C2,-6.92
4,CC(C)C[C@@H]1NC(=O)[C@H]2C[C@@H](C(=O)O)[C@@H](c3ccc(O)cc3)N2C1=O,0.425
5,COCCOC(=O)N1C(=O)[C@@]2(c3cc(C#Cc4ccc(OC)cc4)ccc31)[C@H](c1ccc(O)cc1)N1[C@H](c3ccccc3)[C@H](c3ccccc3)OC(=O)[C@H]1[C@@H]2C(N)=O,-0.0395
6,CC(C)NC(=O)[C@@]1(C)c2ccccc2C(=O)N(Cc2cc(F)cc(C(F)(F)F)c2)[C@H]1c1ccc(CO)cc1,0.0724
7,COCCOC(=O)N1C(=O)[C@@]2(c3ccccc31)[C@H](C(N)=O)[C@H]1C(=O)O[C@H](c3ccccc3)[C@H](c3ccccc3)N1[C@@H]2c1ccccc1OCCO,0.692
8,CN1C(=O)C2C=CC(C(O)c3ccc(I)cc3)N(NC(=O)OC(C)(C)C)C2C1=O (stereo unspecified),0.0247
9,C=CCC(OC(C)=O)[C@@H]1[C@@H](N(Cc2cc3ccccc3o2)C(=O)Cc2ccc(F)cc2)c2cc(OCCCO)ccc2N1C(=O)Cc1ccc(OC)cc1 (stereo partly specified),-1.66
10,CN1C(=O)C2C=CC(C(O)C(c3ccccc3)c3ccccc3)N(NC(=O)OC(C)(C)C)C2C1=O (stereo unspecified),-1.08
11,COCCCNC(=O)[C@]1(CCC(=O)OC(C)(C)C)N=C(c2ccc(OCCCO)cc2)O[C@@H]1c1ccccc1N=[N+]=[N-],0.08
12,O=C1O[C@@H](c2ccccc2)[C@@H](c2ccccc2)N2[C@@H](c3ccccc3OCCO)[C@]3(C(=O)Nc4ccc(C#CCCO)cc43)[C@@H](C(=O)O)[C@H]12,-2.05
13,CN1C(=O)C2C(C1=O)C1C=C(CCCO)C2C(c2ccc(CN3CCCC3)cc2)N1C (stereo unspecified),-3.89
14,COC(=O)[C@@]1(Cc2ccc(F)cc2)[C@@H]2C(=CC(=O)[C@H]2CC(=O)C(=O)N(C)C)CN1C(=O)c1ccccc1,0.354
15,[N-]=[N+]=NCc1ccccc1C[C@]1(C(=O)NCc2ccccc2)N=C(c2ccc(OCCCO)cc2)O[C@H]1c1ccccc1N=[N+]=[N-],0.294
16,C=C(COC)/C(=C/C[C@H](OC(=O)c1ccncc1)c1ccc(CO)o1)c1cc(C(=O)OC)ccc1OC,-1.02
17,CS(=O)(=O)CCOC(=O)C1=CC(CCCO)=CC(c2cccs2)N(Cc2cccc(OC(F)(F)F)c2)C=C1C(=O)OCCS(C)(=O)=O (stereo unspecified),-0.407
18,CCCNC(=O)[C@@H]1c2ccccc2C(=O)N(Cc2ccccc2Cl)[C@H]1c1ccc(CO)cc1,-0.227
19,CCc1cccc(NC(=O)O[C@H]2[C@H](OC(=O)Nc3ccc4c(c3)OCO4)[C@@H](OC(=O)Nc3ccc4c(c3)OCO4)[C@@H](OC)O[C@@H]2CO)c1,-0.0004
20,COC(=O)[C@@]1(Cc2ccc(OC)cc2)[C@H]2c3cc(C(=O)N4CCCC4)n(Cc4cc(F)c(F)c(F)c4)c3C[C@H]2CN1C(=O)c1ccccc1,0.13
21,CN(C)C(=O)[C@@]1(Cc2ccccc2)N=C(c2ccc(OCCCO)cc2)O[C@H]1c1ccccc1CN=[N+]=[N-],0.519
22,COc1ccc([Si](C)(C)[C@@H]2[C@@H](CCO)O[C@]3(C(=O)N(Cc4ccc(NC(C)=O)cc4)c4ccccc43)[C@H]2C)cc1,-1.34
23,O=C1O[C@@H](c2ccccc2)[C@@H](c2ccccc2)N2[C@@H](c3ccc(O)cc3)[C@]3(C(=O)Nc4ccccc43)[C@@H](C(=O)O)[C@H]12,-1.42
24,O=C1c2ccccc2[C@@]2(Cc3ccccc3N(C3CC3)C2=O)[C@H](c2ccc(CO)cc2)N1Cc1ccccc1C(F)(F)F,-9.3 (active)
25,O[C@@H](Cc1ccccc1)[C@H]1C2C=CCCC(c3ccccc3)=C2CN1Cc1cccc(Cl)c1 (stereo partly specified),0.426

# Tested on: not listed separately
# Experiment: P. aeruginosa biofilm formation inhibitors, primary screen, strain PAO1, LB-PBS medium, absorbance 600 nm (AID 1176)
# Settings: P. aeruginosa PAO1 growth/biofilm, A600, 12 h; higher = more signal
row,Structure (SMILES),z-score
1,CCCC=C(CCC)[C@@H](NC(=O)c1ccc(-c2ccccc2)cc1)c1ccc(C(=O)OC)cc1,-0.126
2,COC(=O)[C@@]1(Cc2ccccc2)[C@H]2c3cc(C(=O)N4CCCC4)n(Cc4ccccn4)c3C[C@H]2CN1C(=O)c1ccccc1,1.79
3,O=C(CS)NCCCCCNC(=O)[C@@H]1C[C@@H]2C(=O)N[C@@H](Cc3ccccc3)C(=O)N2[C@@H]1c1ccc(O)cc1,-0.0338
4,CC(C)C[C@@H]1NC(=O)[C@H]2C[C@@H](C(=O)NCCCCCCN(C)C)[C@@H](c3cccc(OCCO)c3)N2C1=O,-0.0059
5,COCCCNC(=O)[C@@]1(CCS(=O)(=O)c2ccccc2)N=C(c2ccc(OCCCO)cc2)O[C@H]1c1ccccc1,0.0963
6,Cc1ccc(S[C@]2(C(=O)NCC(F)(F)F)CC(=O)N(Cc3ccccc3Cl)[C@@H]2c2ccc(CO)cc2I)cc1,0.0214
7,O=C1O[C@@H](c2ccccc2)[C@@H](c2ccccc2)N2[C@@H](c3ccc(OCCO)cc3)[C@]3(C(=O)Nc4ccc(C#CCCO)cc43)[C@@H](C(=O)N3CCCCCCC3)[C@H]12,1.72
8,CCOC(=O)C1=CCC(c2cc3ccccc3[nH]2)NC1 (stereo unspecified),0.0083
9,O=C1NC(=O)C2C1C=CC(C(O)Cc1ccccc1)N2Nc1ccccn1 (stereo unspecified),-0.118
10,C#C[C@@H]1Oc2ccccc2S(=O)(=O)N2CCC[C@H]12,0.0359
11,COc1ccc([Si](C)(C)[C@H]2[C@H](CCO)O[C@@]3(C(=O)N(Cc4cccc(NC(=O)[C@H](C)O)c4)c4ccccc43)[C@@H]2C)cc1,1.19
12,C=CCOC(=O)[C@H]1[C@@H]2C(=O)O[C@@H](c3ccccc3)[C@@H](c3ccccc3)N2[C@@H](c2ccc(OCCOC(=O)[C@H]3C[C@H]4C(=O)N5CCC[C@H]5C(=O)N4[C@H]3c3cccc(OCCO)c3)cc2)[C@]12C(=O)Nc1ccc(I)cc12,-0.102
13,C=C(/C(=C/C[C@@H](OC(=O)c1ccncc1)c1ccc(OCCO)cc1)c1cnc2ccccc2c1)C(C)C,-0.235
14,O=C1C[C@]2(c3ccc([N+](=O)[O-])cc3)C(=O)N(CCN3CCOCC3)c3cc(CO)ccc3[C@H]2N1CC12CC3CC(CC(C3)C1)C2,0.277
15,CC(C)C[C@@H]1NC(=O)[C@H]2C[C@@H](C(=O)O)[C@@H](c3ccc(O)cc3)N2C1=O,-0.86
16,COCCOC(=O)N1C(=O)[C@@]2(c3cc(C#Cc4ccc(OC)cc4)ccc31)[C@H](c1ccc(O)cc1)N1[C@H](c3ccccc3)[C@H](c3ccccc3)OC(=O)[C@H]1[C@@H]2C(N)=O,0.898

row,Structure (SMILES),z-score
1,CC(C)NC(=O)[C@@]1(C)c2ccccc2C(=O)N(Cc2cc(F)cc(C(F)(F)F)c2)[C@H]1c1ccc(CO)cc1,0.897
2,COCCOC(=O)N1C(=O)[C@@]2(c3ccccc31)[C@H](C(N)=O)[C@H]1C(=O)O[C@H](c3ccccc3)[C@H](c3ccccc3)N1[C@@H]2c1ccccc1OCCO,0.517
3,CN1C(=O)C2C=CC(C(O)c3ccc(I)cc3)N(NC(=O)OC(C)(C)C)C2C1=O (stereo unspecified),0.53
4,C=CCC(OC(C)=O)[C@@H]1[C@@H](N(Cc2cc3ccccc3o2)C(=O)Cc2ccc(F)cc2)c2cc(OCCCO)ccc2N1C(=O)Cc1ccc(OC)cc1 (stereo partly specified),0.632
5,CN1C(=O)C2C=CC(C(O)C(c3ccccc3)c3ccccc3)N(NC(=O)OC(C)(C)C)C2C1=O (stereo unspecified),0.791
6,COCCCNC(=O)[C@]1(CCC(=O)OC(C)(C)C)N=C(c2ccc(OCCCO)cc2)O[C@@H]1c1ccccc1N=[N+]=[N-],0.149
7,O=C1O[C@@H](c2ccccc2)[C@@H](c2ccccc2)N2[C@@H](c3ccccc3OCCO)[C@]3(C(=O)Nc4ccc(C#CCCO)cc43)[C@@H](C(=O)O)[C@H]12,-0.681
8,CN1C(=O)C2C(C1=O)C1C=C(CCCO)C2C(c2ccc(CN3CCCC3)cc2)N1C (stereo unspecified),-1.02
9,COC(=O)[C@@]1(Cc2ccc(F)cc2)[C@@H]2C(=CC(=O)[C@H]2CC(=O)C(=O)N(C)C)CN1C(=O)c1ccccc1,0.784
10,[N-]=[N+]=NCc1ccccc1C[C@]1(C(=O)NCc2ccccc2)N=C(c2ccc(OCCCO)cc2)O[C@H]1c1ccccc1N=[N+]=[N-],1.68
11,C=C(COC)/C(=C/C[C@H](OC(=O)c1ccncc1)c1ccc(CO)o1)c1cc(C(=O)OC)ccc1OC,1.11
12,CS(=O)(=O)CCOC(=O)C1=CC(CCCO)=CC(c2cccs2)N(Cc2cccc(OC(F)(F)F)c2)C=C1C(=O)OCCS(C)(=O)=O (stereo unspecified),1.52
13,CCCNC(=O)[C@@H]1c2ccccc2C(=O)N(Cc2ccccc2Cl)[C@H]1c1ccc(CO)cc1,-0.217
14,CCc1cccc(NC(=O)O[C@H]2[C@H](OC(=O)Nc3ccc4c(c3)OCO4)[C@@H](OC(=O)Nc3ccc4c(c3)OCO4)[C@@H](OC)O[C@@H]2CO)c1,0.745
15,COC(=O)[C@@]1(Cc2ccc(OC)cc2)[C@H]2c3cc(C(=O)N4CCCC4)n(Cc4cc(F)c(F)c(F)c4)c3C[C@H]2CN1C(=O)c1ccccc1,1.03
